Source: PMC5540273 (PLoS ONE, 2017)

Assays:
Details in all cases: concentration: 1 μM, replicates: in singlicate; n = 1
AMPK-alpha2 = tested on: T1, AMPK-alpha2
T1 construct: gene PRKAA2

ANKK1 = tested on: ANKK1
ARK5 = tested on: T2, ARK5
T2 construct: gene NUAK1

ASK1 = tested on: T3, ASK1
T3 construct: gene MAP3K5

ASK2 = tested on: T4, ASK2
T4 construct: gene MAP3K6

AURKA = tested on: AURKA
AURKB = tested on: AURKB
AURKC = tested on: AURKC
AXL = tested on: AXL
BIKE = tested on: T5, BIKE
T5 construct: gene BMP2K
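Also: KINOMEscan kinase panel screen.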

In the case of `O=C(NCCNc1ccnc(Nc2ccc(F)cc2)n1)Nc1ccccc1F` [GSK1379880], the “%Inh” value (AMPK-alpha2) is reported as 0%, the “%Inh” value (ANKK1) is reported as 0% and the “%Inh” value (ARK5) is reported as 21%. The “%Inh” value (ASK1) was 1%, the “%Inh” value (ASK2) was 0% and the “%Inh” value (AURKA) was 11%. The “%Inh” value (AURKB) was 32%, the “%Inh” value (AURKC) was 6% and the “%Inh” value (AXL) was 0%. The “%Inh” value (BIKE) was 0%.

`Cn1cc(-c2ccc3c(c2)CCN3C(=O)Cc2ccccc2Cl)c2c(N)ncnc21` [GSK2608885] was tested, and the “%Inh” value (AMPK-alpha2) was 30%, the “%Inh” value (ANKK1) was 4% and the “%Inh” value (ARK5) was 94%. The “%Inh” value (ASK1) was 0%, the “%Inh” value (ASK2) was 0% and the “%Inh” value (AURKA) was 98%. The “%Inh” value (AURKB) was 86%, the “%Inh” value (AURKC) was 74% and the “%Inh” value (AXL) was 94%. The “%Inh” value (BIKE) was 23%.

With `N#Cc1ccc(-c2cc(-c3c[nH]nc3-c3ccccn3)ccn2)cc1` [GW693028] the “%Inh” value (AMPK-alpha2) was 49%, the “%Inh” value (ANKK1) was 0% and the “%Inh” value (ARK5) was 27%. For the same compound, the “%Inh” value (ASK1) was 0%, the “%Inh” value (ASK2) was 0% and the “%Inh” value (AURKA) was 0%. For the same compound, the “%Inh” value (AURKB) was 32%, the “%Inh” value (AURKC) was 0% and the “%Inh” value (AXL) was 0%. For the same compound, the “%Inh” value (BIKE) was 11%.

In the case of `O=C(NOCC1CC1)c1ccc(F)c(F)c1Nc1ccc(I)cc1Cl`, the “%Inh” value (AMPK-alpha2) is reported as 0%, the “%Inh” value (ANKK1) is reported as 0% and the “%Inh” value (ARK5) is reported as 0%. The “%Inh” value (ASK1) was 0%, the “%Inh” value (ASK2) was 0% and the “%Inh” value (AURKA) was 0%. For the same compound, the “%Inh” value (AURKB) was 0%, the “%Inh” value (AURKC) was 20% and the “%Inh” value (AXL) was 2%. For the same compound, the “%Inh” value (BIKE) was 43%.

In the case of `NS(=O)(=O)CCc1cccc(Nc2nccc(-c3c(-c4cccc(NC(=O)c5c(F)cccc5F)c4)nn4ccccc34)n2)c1` [GSK336735], the “%Inh” value (AMPK-alpha2) is reported as 33%, the “%Inh” value (ANKK1) is reported as 83% and the “%Inh” value (ARK5) is reported as 84%. For the same compound, the “%Inh” value (ASK1) was 2%, the “%Inh” value (ASK2) was 0% and the “%Inh” value (AURKA) was 93.5%. For the same compound, the “%Inh” value (AURKB) was 81%, the “%Inh” value (AURKC) was 72% and the “%Inh” value (AXL) was 90.5%. For the same compound, the “%Inh” value (BIKE) was 27%.
